Assay outcomes from PubChem.
Pf growth 48h: Primary qHTS for delayed death inhibitors of the malarial parasite plastid, 48 hour incubation; P. falciparum luciferase growth in erythrocytes, 48 h; Potency, µM (highest dose often 28.7 µM), for inactives: at the highest dose activity change, negative = inhibition, actives largely listed as inhibitors; actives 5.9% (n = 310,000); also: potency is read from the fitted curve at half-maximal effect; % is scaled to controls: 0 for no effect and ±100 for the full control effect
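First compound was added to culture medium, then infected red cells at 0.1% parasitemia and 2% hematocrit (final). After incubation at 37 C under 5% CO2, luciferase detection reagent was dispensed and light output recorded.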
Pf growth 96h: Primary qHTS for delayed death inhibitors of the malarial parasite plastid, 96 hour incubation. actives 6.9% (n = 320,000). P. falciparum luciferase reporter growth, 96 h. Potency, µM (top dose mostly 28.7 µM), inactives show top-dose activity change, negative = inhibition, usual class: inhibitors. AID 504834, 2011; also: potency is read from the fitted curve at half-maximal effect; % is scaled to controls: 0 for no effect and ±100 for the full control effect
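96 h incubation, 37 C, 5% CO2, of luciferase-reporter P. falciparum-infected RBCs (2% hematocrit, 0.05% parasitemia final) with test compounds; endpoint luminescence.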
AMA1 RON2 block: qHTS for Inhibitors of AMA1-RON; Towards Development of Antimalarial Drug Lead: Primary Screen. AlphaScreen AMA1-biotinylated RON2 peptide binding. Potency, µM (highest dose often 58.2 µM), inactives show at the top dose activity change, negative = inhibition, usual class: inhibitors. actives 0.2% (n = 360,000). AID 720542, 2013;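 also: potency is read from the fitted curve at half-maximal effect; 0% = vehicle wells and -100% = peptide control; nearly all actives have a fitted effect of over 45% in size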
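AMA1 (3D7) with his tag at 25 nM final met compounds first, then biotinylated RON2 peptide at 25 nM; detection used donor plus acceptor beads, 10 µg/mL apiece, read by AlphaScreen after 30 min at room temperature.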
Cycloheximide cs: Cycloheximide Counterscreen for Small Molecule Inhibitors of Shiga Toxin | cell reporter, cycloheximide protein synthesis inhibition counterscreen | max response, % | AID 2314, 2010 | actives 12% (n = 300,000); in the data active = max response mostly above about 13%, no sharp cut-off; inactive = mostly below about 14%; also: read at 38.3 µM for the half of the compounds with a filed dose; 0% is about no effect
SARS PLpro yeast: qHTS of Yeast-based Assay for SARS-CoV PLP; S. cerevisiae expressing SARS-CoV PLpro, growth rescue; Potency, µM (doses to about 32.9 µM), for the others: at the top dose activity, positive = growth rescue, actives largely listed as activators; actives 0.19% (n = 330,000); AID 485353, 2010; calls by dose curve; also: potency is read from the fitted curve at half-maximal effect; 0% is about no effect; nearly all actives have a fitted effect of over 55% in size
Shiga inhibitor: A qHTS for Small Molecule Inhibitors of Shiga Toxin; Vero cells, Shiga toxin protein synthesis inhibition reporter; inhibition, % at 38.7 µM; actives 9.2% (n = 290,000); in the data active = inhibition mostly above about 28%, no sharp cut-off; inactive = mostly below about 43%; also: 0% is about no effect
An asterisk follows results filed as active; i = inactive; ? = inconclusive; . = no result given; ! = repeats disagree; [ ] = dose if it differs, or a comment. A selection: hits, their analogues and other compounds. The true share with any hit is near 19%. Unless noted, calls follow the shape of the dose curve; as a rule, active = well fitted curve in the direction sought with a large enough effect; inconclusive = small, poorly fitted or top-dose-only effect, or another doubt; inactive = no such curve, though single readings can be large; an effect the other way counts as inactive or inconclusive.

SMILES	Pf growth 48h	Pf growth 96h	AMA1 RON2 block	Cycloheximide cs	SARS PLpro yeast	Shiga inhibitor
N#Cc1ccc(CC(C(=O)O)N2Cc3ccccc3C2=O)cc1 (stereo not drawn)	.	-11%	9%	-1	1%	21
CCN(CC)c1ccc(C(=O)O)cc1	0%	75%	0%	-2	-15%	-10
Cc1cc(C)nc(NC(=O)Nc2ccc3c(c2)OCO3)c1	152%	33%	10%	47*	2%	65*
O=C(COC(=O)c1cc(F)cc(F)c1)NCCCc1ccccc1	29%	37%	-4%	-7	-2%	-10
Cc1ccccc1OCc1nc2ccccc2c(=O)n1N	.	46%	-5%	31*	-11%	41
COc1cc2ccccc2cc1C(=O)OCC(=O)N(CC(C)C)c1c(N)n(Cc2ccccc2)c(=O)[nH]c1=O	10µM*	?	15%	.	1%	.
COC(C[C@H](O)C[C@H](O)[C@H](C)OCc1ccccc1)OC	50%	92%	11%	1	-1%	-3
CN(CC(=O)Nc1ccc(OC(F)(F)F)cc1)C(=O)Cc1cccs1	.	.	-7%	.	-2%	.
O=C(CCl)NC(Cc1ccccc1)c1ccccc1 (stereo not drawn)	?	10µM*	8%	27	1%	13
O=C(CN1CCN(c2ccccn2)CC1)N1c2ccccc2CCc2ccccc21	15µM*	?	?	-4	-9%	-2
Cc1ccc(-c2nc(NCCN(C)C)c3ccccc3n2)cc1	?	-21%	-24%	18*	0%	80
CCCCOCCCNC(=O)c1ccc([N+](=O)[O-])c(C)c1	-8%	15%	-2%	1	-12%	1
CC1=C(C(=O)Nc2ccc(F)cc2)C(c2cccc(C)c2)n2nc(CCCO)nc2N1 (stereo not drawn)	-3%	6.6µM*	9%	-5	2%	-17
CN(C)/C=N/C(=S)Nc1ccccc1F	42%	19%	-3%	28*	2%	90
COC(=O)CSc1nc(C)c2c(n1)CCCC2	8%	30%	1%	19	1%	33
Cc1ccc2nc(C(=O)N3CCCC(Nc4ccc(F)cc4)C3)cn2c1 (stereo not drawn)	42%	68%	-15%	28*	-4%	81*
Cc1ccc(C(=O)Nc2nccs2)cc1	i	439%	2%	37*	-3%	116*
Cc1ccc(-n2c(=O)c3sccc3n(CC(=O)NCc3ccco3)c2=O)cc1F	9%	?	20%	-2	-3%	-8
O=C(CSc1nnnn1C1CC2C=CC1C2)Nc1ccc(C(=O)O)cc1 (stereo not drawn)	12%	?	-4%	.	3%	.
COc1cc(CN2CCc3ccc(NC(=O)CCc4ccccc4OC)cc3C2)ccc1O	5.2µM*	-14%	-12%	11	-3%	6
O=C(NCCc1ccccc1F)C1CCCN(c2nc3ccccc3s2)C1 (stereo not drawn)	-9%	-21%	3%	-1	-8%	-1
C(=C\c1ccco1)/c1nc2ccccc2[nH]1	18%	0%	-6%	50*	-4%	70*
COc1cc(Br)cc2cc(C(=O)NCC3CCCO3)c(=O)oc12 (stereo not drawn)	20%	47%	-2%	-2	0%	-3
OC[C@@H](O)[C@H](O)C(/C=N/Nc1ccccc1)=N\Nc1ccccc1	-7%	-17%	-2%	28*	2%	18
COc1ccc(NC(=O)c2ccc3[nH]c(=O)c(=O)[nH]c3c2)c(OC)c1	18%	10%	-8%	3	-3%	-9
SMILES	Pf growth 48h	Pf growth 96h	AMA1 RON2 block	Cycloheximide cs	SARS PLpro yeast	Shiga inhibitor
O=[N+]([O-])c1ccc(Cl)c([N+](=O)[O-])c1	10µM*	?	?	.	.	.
C/C(CC(=O)NC12CC3CC(CC(C3)C1)C2)=N\NC(=O)Cc1cccs1	12%	?	21%	12	3%	13
O=C(CSCC(=O)N1CCOCC1)Nc1nc(-c2ccccc2)cs1	-6%	-17%	2%	35*	1%	84*
O=c1cc(-c2ccccc2)nc2nc(-c3ccccc3)[nH]n12	28%	?	0%	12	0%	11
Cc1ccc(Nc2nnc(SCn3nnc4ccccc4c3=O)s2)cc1	.	18%	-16%	31*	-7%	116*
Cc1cc(-c2ccc(Cl)cc2Cl)c(C#N)c(=O)[nH]1	25%	8%	8%	21*	2%	44*
COc1ccccc1NC(=O)c1cccnc1	23%	-1%	6%	-1	.	-5
O=C(Nc1ccc(C(=O)NCC2CCN(Cc3ccccc3F)CC2)cc1)C1=CSCCO1	-12%	?	-1%	14*	-3%	29
O=C(Cc1ccccc1)c1c[nH]c(C(=O)NCCCN2CCOCC2)c1	184%	?	0%	-4	-2%	-2
Cc1ccc(C(=O)NCc2ccco2)cc1[N+](=O)[O-]	-1%	29%	-24%	10	-2%	-7
CCN(CC)S(=O)(=O)c1cccc(NC(=O)CCNC(=O)c2ccc([N+](=O)[O-])cc2)c1	?	-6%	-3%	14*	3%	48*
NC(=O)C1O[C@@H](O)[C@H](O)[C@@H](O)[C@H]1O (stereo partly drawn)	.	.	.	-6	.	-6
O=C(Nc1cccc([N+](=O)[O-])c1)c1ccc2c(c1)OCCO2	219%	?	-5%	41*	-39%	89*
CCOC(=O)C1CCCN(c2ncnc3c2oc2ccccc23)C1 (stereo not drawn)	49%	56%	-1%	17*	-5%	47
CC1CCCCN1CCNC(=O)c1cc2c(=O)n(C)c3ccccc3c2n1C (stereo not drawn)	.	-16%	-1%	-2	-3%	23
O=C(/C=C/c1ccc(Cl)cc1)NC(=S)Nc1ccc(NC(=O)c2ccco2)cc1	-14%	15µM*	8%[2.32 µM]	-6	2%	-13
O=C(CSc1nnc(-c2ccc3c(c2)OCO3)o1)Nc1ncc(Cl)cc1Cl	17%	?	72%	19*	-6%	31*
O=C(CNC(=O)c1cccs1)N=Nc1c(O)[nH]c2ccc([N+](=O)[O-])cc12	20%	15%	21%	-3	5%	-4
CCOC(=O)c1cn2nc(Oc3cccc(F)c3)ccc2n1	29%	27%	7%	31*	-2%	49
CN1CCN(C2CCN(c3cccc(Cl)c3)CC2)CC1CCO (stereo not drawn)	23%	75%	3%	0	-11%	-6
NS(=O)(=O)c1ccc(NC(=O)COC(=O)Cc2c[nH]c3ccccc23)cc1	.	.	-10%	.	0%	.
Cc1ccccc1OCC(=O)Nc1cc(Cl)ccc1Oc1ccccc1	?	5.2µM*	1%	-4	5%	-11
Cc1nn(-c2ccccc2)c(Cl)c1C(=O)NC1CCCCC1	-20%	93%	-17%	15*	-1%	8
COc1ccc(OC)c(NC(=O)CSc2nn3c(=O)c(C)nnc3s2)c1	42%	89%	100%	-3	0%	-2
Cc1ccc(C(C(=O)NC2CCCC2)N(C(=O)Cc2cccs2)c2cccc(C)c2C)o1 (stereo not drawn)	?	12µM*	-8%	-1	-2%	-5
CC(C)C(=O)Nc1ccc(NC(=O)c2cccc3c(Br)cccc23)cc1	15%	20%	-8%	-2	0%	-5
O=C(NC1CCCCC1)c1cc2nc(-c3ccco3)cc(C(F)(F)F)n2n1	2%	17%	2%	-2	-5%	5
CC(C)Cn1c(/C=N/Nc2nc3ccccc3[nH]2)nc2ccccc21	3.7µM*	0.47µM*	15%	7	-88%	12
